{"source": "the supplement of paper PMC13094657", "note": "± gives the standard deviation of the averaged measurements."}
{"tested_on": "MDA-MB-231", "assay": "kynurenine production, fold change vs DMSO IFNg/TNF control; higher = more kynurenine produced (less inhibition)", "settings": "pre-treatment time: 18 h then 24 h IFNg/TNF", "in_short": "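Fold change over cytokine-stimulated vehicle wells on the same plate is the measure used for kynurenine production, averaged across duplicate plates in the first screening round. MDA-MB-231 cells, seeded 24 h beforehand at 7 × 10^4/well in 96-well plates, were pre-treated 18 h with each natural product in 0.1% DMSO and stimulated 24 h at 37°C with IFNγ (1 U/ml) and TNF (6.25 ng/ml). Supernatants were read at 492 nm following trichloroacetic acid and p-dimethylaminobenzaldehyde treatment, against 0–100 μM standards.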"}
{"smiles": "C=C1C(=O)O[C@H]2C[C@H](C)C(/C=C/C(C)=O)=CC[C@H]12", "note": "[Xanthatin] (compound dose: 10 uM)", "kynurenine production": "0.13 ± 0.042"}
{"smiles": "C=CCC(=NOS(=O)(=O)O)S[C@@H]1O[C@H](CO)[C@@H](O)[C@H](O)[C@H]1O", "note": "(stereo in doubt) [Sinigrin] (compound dose: 10 uM)", "kynurenine production": "1.04 ± 0.14"}
{"smiles": "C=C1C(=O)O[C@@H]2CC(C)=C([C@@H](C)CCCOC(C)=O)[C@@H](O)[C@H]12", "note": "[Inulicin] (compound dose: 10 uM)", "kynurenine production": "1.16 ± 0.15"}
{"smiles": "CC1=CC[C@@H](C(C)(C)O)CC1", "note": "[(-)-α-terpineol] (compound dose: 10 uM)", "kynurenine production": "0.913 ± 0.057"}
{"smiles": "C=C(C)[C@@H]1CC=C(C)C(=O)C1", "note": "[L(-)-carvone] (compound dose: 10 uM)", "kynurenine production": "0.974 ± 0.049"}
{"smiles": "CC(=O)O[C@@]12CO[C@@H]1C[C@H](O)[C@@]1(C)C(=O)[C@H](O)C3=C(C)[C@@H](OC(=O)[C@H](O)[C@@H](NC(=O)OC(C)(C)C)c4ccccc4)C[C@@](O)([C@@H](OC(=O)c4ccccc4)[C@H]21)C3(C)C", "note": "[Docetaxel] (compound dose: 10 uM)", "kynurenine production": "0.758 ± 0.051"}
{"smiles": "CC1OC(OC2C(CO)OC(OCC3OC(OC(=O)C45CCC(C)(C)CC4C4=CCC6C7(C)CCC(OC8OCC(O)C(O)C8O)C(C)(CO)C7CCC6(C)C4(C)CC5)C(O)C(O)C3O)C(O)C2O)C(O)C(O)C1O", "note": "(stereo not drawn) [Hederacoside D] (compound dose: 10 uM)", "kynurenine production": "0.851 ± 0.16"}
{"smiles": "C[C@]1(O)C[C@@H](O)[C@]2(O)C=CO[C@@H](O[C@H]3O[C@H](CO)[C@@H](O)[C@H](O)[C@H]3O)[C@@H]21", "note": "[Harpagide] (compound dose: 10 uM)", "kynurenine production": "0.747 ± 0.068"}
{"smiles": "C=C[C@]1(C)C[C@@H](OC(=O)CO)[C@]2(C)[C@H](C)CC[C@]3(CCC(=O)[C@@H]32)[C@@H](C)[C@@H]1O", "note": "[Pleuromutilin] (compound dose: 10 uM)", "kynurenine production": "0.861 ± 0.094"}
{"smiles": "O[C@H]1[C@H]2c3cc4c(cc3CN3CCC(=C[C@@H]1O)[C@H]23)OCO4", "note": "[Lycorine chloride] (compound dose: 10 uM)", "kynurenine production": "0.184 ± 0.072"}
{"smiles": "Cc1cc(O)cc(O[C@@H]2O[C@H](CO)[C@@H](O)[C@H](O)[C@H]2O)c1", "note": "[Orcinol glucoside] (compound dose: 10 uM)", "kynurenine production": "0.821 ± 0.095"}
{"smiles": "C=C1[C@H](OC(C)=O)[C@@H](O)[C@@H](OC(=O)c2cccnc2)C(C)(C)/C=C/[C@H](C)[C@H](OC(C)=O)[C@@]2(O)C[C@@](C)(OC(C)=O)[C@H](OC(=O)c3ccccc3)[C@@H]2[C@H]1OC(C)=O", "note": "[Jatrophane 5] (compound dose: 10 uM)", "kynurenine production": "0.90473 ± 0.00055"}
{"smiles": "C[C@@]12C[C@@]3(O)O[C@@H](O1)[C@]1(COC(=O)c4ccc(O)cc4)[C@@H]3C[C@]12O[C@@H]1O[C@H](CO)[C@@H](O)[C@H](O)[C@H]1O", "note": "[Oxypaeoniflorin] (compound dose: 10 uM)", "kynurenine production": "0.916 ± 0.082"}
{"smiles": "C=C(C)[C@@H]1CC[C@]2(C)CC[C@]3(C)[C@H](CC[C@@H]4[C@@]5(C)CCC(=O)C(C)(C)[C@@H]5CC[C@]43C)[C@@H]12", "note": "[Lupenone] (compound dose: 10 uM)", "kynurenine production": "0.898 ± 0.16"}
{"smiles": "C[C@H]1[C@H](C)CC[C@]2(C(=O)O)CC[C@]3(C)C(=CC[C@@H]4[C@@]5(C)CC[C@H](O)C(C)(C)[C@@H]5CC[C@]43C)[C@H]12", "note": "[Ursolic acid] (compound dose: 10 uM)", "kynurenine production": "0.891 ± 0.21"}
{"smiles": "CC(=O)OC[C@H]1O[C@@H](OC[C@H]2O[C@@H](OC(=O)[C@]34CCC(C)(C)C[C@H]3C3=CC[C@@H]5[C@@]6(C)CC[C@H](O[C@@H]7OC[C@H](O)[C@H](O)[C@H]7O[C@@H]7O[C@H](CO)[C@@H](O)[C@H](O)[C@H]7O)C(C)(C)[C@@H]6CC[C@@]5(C)[C@]3(C)CC4)[C@H](O)[C@@H](O)[C@@H]2O)[C@H](O)[C@@H](O)[C@@H]1O[C@@H]1O[C@@H](C)[C@H](O)[C@@H](O)[C@H]1O", "note": "[Acanthopanaxoside B] (compound dose: 10 uM)", "kynurenine production": "1.01 ± 0.17"}
{"smiles": "CC(=O)OCC1=COC(OC(C)=O)C2C(C)CCC12", "note": "(stereo not drawn) [Teucrein] (compound dose: 10 uM)", "kynurenine production": "0.842 ± 0.086"}
{"smiles": "C[C@H]1O[C@@H](O[C@H]2[C@@H](O)C[C@H](O[C@H]3[C@@H](O)C[C@H](O[C@H]4CC[C@@]5(C)[C@H](CC[C@@H]6[C@@H]5C[C@@H](O)[C@]5(C)[C@@H](C7=CC(=O)OC7)CC[C@]65O)C4)O[C@@H]3C)O[C@@H]2C)C[C@H](O)[C@@H]1O", "note": "[Digoxin] (compound dose: 10 uM)", "kynurenine production": "0.103 ± 0.071"}
{"smiles": "C[C@@H]1CC[C@]2(C(=O)O[C@@H]3O[C@H](CO)[C@@H](O)[C@H](O)[C@H]3O)CC[C@]3(C)C(=CC[C@@H]4[C@@]5(C)CC[C@H](O)[C@](C)(C(=O)O)[C@@H]5CC[C@]43C)[C@@H]2[C@]1(C)O", "note": "[Ilexsaponin A] (compound dose: 10 uM)", "kynurenine production": "0.883 ± 0.013"}
{"smiles": "CC(C)(O)[C@H]1CC[C@@](C)([C@H]2CC[C@]3(C)[C@@H]2[C@H](O)C[C@@H]2[C@@]4(C)CC[C@H](O)C(C)(C)[C@@H]4[C@@H](O[C@@H]4O[C@H](CO)[C@@H](O)[C@H](O)[C@H]4O)C[C@]23C)O1", "note": "[Pseudoginsenoside RT5] (compound dose: 10 uM)", "kynurenine production": "0.865 ± 0.21"}
{"smiles": "C[C@H](CC[C@@H](O)C(C)(C)O)[C@H]1CC[C@@]2(C)[C@@H]3CC=C4[C@@H](CC[C@H](O)C4(C)C)[C@]3(C)[C@H](O)C[C@]12C", "note": "[Mogrol] (compound dose: 10 uM)", "kynurenine production": "0.905 ± 0.15"}
{"smiles": "CC1(C)CC[C@]2(C(=O)O[C@@H]3O[C@H](CO)[C@@H](O)[C@H](O)[C@H]3O)CC[C@]3(C)C(=CC[C@@H]4[C@@]5(C)CC[C@H](O[C@@H]6O[C@H](C(=O)O)[C@@H](O)[C@H](O)[C@H]6O[C@H]6OC[C@@H](O)[C@H](O)[C@H]6O)C(C)(C)[C@@H]5CC[C@]43C)[C@@H]2C1", "note": "[Pseudoginsenoside RT1] (compound dose: 10 uM)", "kynurenine production": "0.988 ± 0.14"}
{"smiles": "CC(C)=CCC[C@](C)(O[C@@H]1O[C@H](CO)[C@@H](O)[C@H](O)[C@H]1O)[C@H]1CC[C@]2(C)[C@@H]1[C@H](O)C[C@@H]1[C@@]3(C)CC[C@H](O[C@@H]4O[C@H](CO)[C@@H](O)[C@H](O)[C@H]4O[C@@H]4O[C@H](CO)[C@@H](O)[C@H](O)[C@H]4O)C(C)(C)[C@@H]3CC[C@]12C", "note": "[Ginsenoside Rd] (compound dose: 10 uM)", "kynurenine production": "0.778 ± 0.17"}
{"smiles": "CC1=CC[C@@H](C(C)(C)O)CC1", "note": "[α terpineol (mixed)] (compound dose: 10 uM)", "kynurenine production": "0.876 ± 0.082"}
{"smiles": "C[C@H]1[C@H](C)CC[C@]2(C(=O)O)CC[C@]3(C)C(=CC[C@@H]4[C@@]5(C)C[C@@H](O)[C@H](O)C(C)(C)[C@@H]5CC[C@]43C)[C@H]12", "note": "[Corosolic acid] (compound dose: 10 uM)", "kynurenine production": "1.19 ± 0.13"}
{"smiles": "C=C1C(=O)O[C@H]2C[C@@H](C)[C@@H]3CCC(=O)[C@@]3(C)[C@@H](OC(C)=O)[C@H]12", "note": "[Ergolide] (compound dose: 10 uM)", "kynurenine production": "0.246 ± 0.13"}
{"smiles": "CN1CCC[C@@H]1CC(=O)C[C@@H]1CCCN1C", "note": "[Cuscohygrine] (compound dose: 10 uM)", "kynurenine production": "0.962 ± 0.027"}
{"smiles": "CC(C)=CCCC(C)(OC1OC(CO)C(O)C(O)C1O)C1CCC2(C)C1C(O)CC1C3(C)CC(O)C(OC4OC(CO)C(O)C(O)C4OC4OC(CO)C(O)C(O)C4O)C(C)(C)C3CCC12C", "note": "(stereo not drawn) [Gypenoside XLVI] (compound dose: 10 uM)", "kynurenine production": "0.812 ± 0.16"}
{"smiles": "O=c1c(O)c(-c2ccc(O)cc2)oc2cc(O)cc(O)c12", "note": "[Kaempferol] (compound dose: 10 uM)", "kynurenine production": "0.672 ± 0.023"}
{"smiles": "C/C1=C\\[C@H]2C(=O)[C@@H](C)C[C@]2(O)C(=O)/C(C)=C/[C@@H]2[C@H](CC1)C2(C)C", "note": "[jolkinol C] (compound dose: 10 uM)", "kynurenine production": "0.868 ± 0.087"}
{"smiles": "C[C@@H]1O[C@@H](O[C@H]2[C@H](O)[C@@H](O)[C@H](OC[C@H]3O[C@@H](OC(=O)[C@]45CCC(C)(C)C[C@H]4C4=CC[C@@H]6[C@@]7(C)CC[C@H](O[C@@H]8OC[C@H](O)[C@H](O)[C@H]8O)[C@@](C)(CO)[C@@H]7CC[C@@]6(C)[C@]4(C)CC5)[C@H](O)[C@@H](O)[C@@H]3O)O[C@@H]2CO)[C@H](O)[C@H](O)[C@H]1O", "note": "[Cauloside D] (compound dose: 10 uM)", "kynurenine production": "1.23 ± 0.19"}
{"smiles": "CC1(C)CCC[C@](C)([C@H]2CC[C@]3(C)[C@@H]2[C@H](O)C[C@@H]2[C@@]4(C)CC[C@H](O)C(C)(C)[C@@H]4[C@@H](O)C[C@]23C)O1", "note": "[Panaxatriol] (compound dose: 10 uM)", "kynurenine production": "0.846 ± 0.073"}
{"smiles": "CCCCCCCCCC(=O)O[C@@H]1[C@@H](C)[C@@]2(O)[C@@H](C=C(COC(=O)Cc3ccc(O)c(OC)c3)C[C@]3(O)C(=O)C(C)=C[C@@H]23)[C@@H]2C(C)(C)[C@]12OC(=O)CCCCCCCCC", "note": "[Phorbol 12,13-didecanoate 20-homovanillate] (compound dose: 10 uM)", "kynurenine production": "0.74 ± 0.024"}
